# Where “and” joins values, the source holds several entries; their conditions need not be identical. Equal entries are not always repeated. Inconclusive results are not listed. The source holds several records for some structures; these can differ, active in one and inactive in another. Calls of active or inactive are those of the source. The calls were made as follows: active = hit-call score of the fitted dose curve at least 0.9, where 1 is the maximum; inconclusive = response in the unintended direction; inactive = score below 0.9.
# Molecular target: human Peripheral-type Benzodiazepine Receptor (PBR), TSPO (gene 706) (UniProt P30536)
# Sequence (P30536 whole entry, looked up): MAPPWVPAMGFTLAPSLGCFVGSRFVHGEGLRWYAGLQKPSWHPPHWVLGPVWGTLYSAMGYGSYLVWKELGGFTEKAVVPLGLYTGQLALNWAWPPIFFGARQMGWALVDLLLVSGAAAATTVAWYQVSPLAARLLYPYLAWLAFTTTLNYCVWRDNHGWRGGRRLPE
# Experiment: NVS_MP_hPBR: NovaScreen (NVS) Membrane Protein Assay for human Peripheral-type Benzodiazepine Receptor (PBR) (AID 2283331);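 also: hits reduce radioligand binding relative to DMSO baseline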
# Method in brief: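 Cell-free radioligand displacement, human colonic membranes, 1 h exposure. Filter radiodetection read-out. Single-concentration duplicates (25 uM), then concentration-response for actives; DMSO negative control.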
row,SMILES,AC50
1,CN(C)c1ccc(C(=N)c2ccc(N(C)C)cc2)cc1,2.62 µM (active)
2,CCOc1nc(F)cc2nc(S(=O)(=O)Nc3c(Cl)cccc3C(=O)OC)nn12,1.63 µM (active)
3,CCCCC/C=C\C/C=C\CCCCCCCC(=O)OC,8.31 µM (active) and 6.11 µM (active)
4,Cc1ccc(N/N=c2\c(=O)cc/c(=N/Nc3ccc(S(=O)(=O)O)cc3)c2=O)c(C)c1,7.15 µM (active)
5,O=c1cc(-c2ccccc2)oc2ccccc12,12.6 µM (active)
6,CC/C=C\C/C=C\C/C=C\CCCCCCCC(=O)O,11.6 µM (active)
7,O=C(Nc1ccccc1SSc1ccccc1NC(=O)c1ccccc1)c1ccccc1,6.22 µM (active)
8,C/C=C\C/C=C/CCCCCCCCOC(C)=O,16.3 µM (active)
9,C1=Cc2ccccc2C1,15.2 µM (active)
10,CCCCCCCCCCCCCCCC[N+](C)(C)CC,35.8 µM (active)
11,CCCCCCCC[N+](C)(CCCCCCCC)CCCCCCCC,3.77 µM (active)
12,CCCCCCCCCCCCCOP(=O)(O)O,18.4 µM (active)
13,O=S(=O)(O)c1ccccc1C=Cc1ccc(-c2ccc(C=Cc3ccccc3S(=O)(=O)O)cc2)cc1,0.6 µM (active)

# Molecular target: rat Peripheral-type Benzodiazepine Receptor (PBR), Tspo (gene 24230) (UniProt P16257)
# Sequence (P16257 whole entry, looked up): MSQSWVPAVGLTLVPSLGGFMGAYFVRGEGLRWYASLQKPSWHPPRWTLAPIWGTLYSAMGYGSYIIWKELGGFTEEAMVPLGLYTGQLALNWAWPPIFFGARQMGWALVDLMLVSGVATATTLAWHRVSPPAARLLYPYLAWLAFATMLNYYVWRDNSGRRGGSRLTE
# Experiment: NVS_MP_rPBR: NovaScreen (NVS) Membrane Protein Assay for rat Peripheral-type Benzodiazepine Receptor (PBR) (AID 2283335)
# Method in brief: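 Single-concentration duplicate screening at 25 uM preceded concentration-series retesting of actives. Binding of a specific radioligand to rat kidney membrane PBR was read by filtration radiodetection after 1 h, with plate-wise positive and negative controls.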
SMILES,AC50,outcome
CN(C)c1ccc(C(=N)c2ccc(N(C)C)cc2)cc1,11.6 µM (active),–
CCCCC/C=C\C/C=C\CCCCCCCC(=O)OC,9.68 µM (active) and 8.87 µM (active),–
Cc1ccc(N/N=c2\c(=O)cc/c(=N/Nc3ccc(S(=O)(=O)O)cc3)c2=O)c(C)c1,5.26 µM (active),–
O=c1cc(-c2ccccc2)oc2ccccc12,3.68 µM (active),–
O=C(Nc1ccccc1SSc1ccccc1NC(=O)c1ccccc1)c1ccccc1,–,inactive
C/C=C\C/C=C/CCCCCCCCOC(C)=O,17.2 µM (active),–
CC(C)c1ccc2c(C(C)C)cc(C(C)C)c(S(=O)(=O)O)c2c1,–,inactive
O=S(=O)(O)c1ccccc1C=Cc1ccc(-c2ccc(C=Cc3ccccc3S(=O)(=O)O)cc2)cc1,2.43 µM (active),–

# Molecular target: bovine Estrogen Receptor (ER), ESR1 (gene 407238) (UniProt P49884)
# Sequence (P49884 whole entry, looked up): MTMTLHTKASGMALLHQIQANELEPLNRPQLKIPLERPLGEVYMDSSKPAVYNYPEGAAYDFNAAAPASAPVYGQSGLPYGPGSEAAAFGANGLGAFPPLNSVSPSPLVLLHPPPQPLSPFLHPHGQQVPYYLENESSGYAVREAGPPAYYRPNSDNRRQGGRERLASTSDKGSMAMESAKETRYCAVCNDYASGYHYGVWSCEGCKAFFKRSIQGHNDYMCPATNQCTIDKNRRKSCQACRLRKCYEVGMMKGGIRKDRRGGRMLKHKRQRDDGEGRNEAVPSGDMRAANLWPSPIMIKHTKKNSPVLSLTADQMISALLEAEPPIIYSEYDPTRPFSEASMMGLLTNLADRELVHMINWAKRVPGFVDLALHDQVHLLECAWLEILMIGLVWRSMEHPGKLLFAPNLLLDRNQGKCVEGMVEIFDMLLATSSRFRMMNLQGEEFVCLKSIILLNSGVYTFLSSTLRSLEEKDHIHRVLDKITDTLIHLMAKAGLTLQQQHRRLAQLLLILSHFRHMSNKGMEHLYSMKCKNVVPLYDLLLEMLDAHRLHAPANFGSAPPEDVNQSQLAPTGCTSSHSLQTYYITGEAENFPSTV
# Experiment: NVS_NR_bER: NovaScreen (NVS) Nuclear Receptor Binding Assay for bovine Estrogen Receptor (ER) (AID 2283345);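 also: actives lower the bound radioligand count which means they displace the ER ligand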
# Method in brief: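 Cell-free radioligand binding with receptor from bovine uterine membranes, read by scintillation counting 18 h after dosing. Loss of specific binding was scored against DMSO; primary screen at 25 uM in duplicate, actives then run as concentration series.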
SMILES,outcome,AC50
Cc1cccc(N)n1,inactive,–
O=C(c1ccc(O)cc1)c1ccc(O)cc1O,–,2.12 µM (active)
OC1CCCCCCCCCCC1,inactive,–
CCCCC/C=C\C/C=C\CCCCCCCC(=O)OC,inactive,–
Oc1ccc(Cl)cc1Cc1cc(Cl)ccc1O,inactive,–
Cc1cc(O)c(Cl)c(C)c1Cl,inactive,–
CN(C)c1ccc(N=Nc2ccccc2C(=O)O)cc1,inactive,–
O=C1CCCCCN1SSN1CCCCCC1=O,inactive,–
O=c1cc(-c2ccccc2)oc2ccccc12,inactive,–
Cc1cccc(N(C)C(=S)Oc2ccc3ccccc3c2)c1,inactive,–
CCOC(=O)N1CCC(=C2c3ccc(Cl)cc3CCc3cccnc32)CC1,inactive,–
COc1ccc(C(Cl)=C(c2ccc(OC)cc2)c2ccc(OC)cc2)cc1,inactive,–
CC1=Nc2ccc3ccccc3c2C1(C)C,inactive,–
[Cl][Bi]([Cl])([c]1ccccc1)([c]1ccccc1)[c]1ccccc1,inactive,–
CCC(=O)Oc1ccc(/C(CC)=C(\CC)c2ccc(OC(=O)CC)cc2)cc1,–,0.00521 µM (active)
CC(=O)c1ccc2c(c1)CCCC2,–,5.86 µM (active)
C#CC1(O)CC[C@H]2[C@@H]3CCC4=CCCC[C@@H]4[C@H]3CC[C@@]21C (some centres undefined),–,6.05 µM (active)
S=C(NC1CCCCC1)NC1CCCCC1,inactive,–
COc1ccc(-c2coc3cc(O)ccc3c2=O)cc1,inactive,–
CCOC(=O)c1ccccc1C(=C1C=C(Br)C(=O)C(Br)=C1)c1cc(Br)c(O)c(Br)c1,inactive,–
O=C1Nc2ccccc2C1(c1ccc(O)cc1)c1ccc(O)cc1,inactive,–
CCCCCCCCCCCCCOP(=O)(O)O,inactive,–
O=S(=O)(O)c1ccccc1C=Cc1ccc(-c2ccc(C=Cc3ccccc3S(=O)(=O)O)cc2)cc1,inactive,–

# Molecular target: chimpanzee Androgen Receptor (AR), AR (gene 747460) (UniProt O97775)
# Sequence (O97775 whole entry, looked up): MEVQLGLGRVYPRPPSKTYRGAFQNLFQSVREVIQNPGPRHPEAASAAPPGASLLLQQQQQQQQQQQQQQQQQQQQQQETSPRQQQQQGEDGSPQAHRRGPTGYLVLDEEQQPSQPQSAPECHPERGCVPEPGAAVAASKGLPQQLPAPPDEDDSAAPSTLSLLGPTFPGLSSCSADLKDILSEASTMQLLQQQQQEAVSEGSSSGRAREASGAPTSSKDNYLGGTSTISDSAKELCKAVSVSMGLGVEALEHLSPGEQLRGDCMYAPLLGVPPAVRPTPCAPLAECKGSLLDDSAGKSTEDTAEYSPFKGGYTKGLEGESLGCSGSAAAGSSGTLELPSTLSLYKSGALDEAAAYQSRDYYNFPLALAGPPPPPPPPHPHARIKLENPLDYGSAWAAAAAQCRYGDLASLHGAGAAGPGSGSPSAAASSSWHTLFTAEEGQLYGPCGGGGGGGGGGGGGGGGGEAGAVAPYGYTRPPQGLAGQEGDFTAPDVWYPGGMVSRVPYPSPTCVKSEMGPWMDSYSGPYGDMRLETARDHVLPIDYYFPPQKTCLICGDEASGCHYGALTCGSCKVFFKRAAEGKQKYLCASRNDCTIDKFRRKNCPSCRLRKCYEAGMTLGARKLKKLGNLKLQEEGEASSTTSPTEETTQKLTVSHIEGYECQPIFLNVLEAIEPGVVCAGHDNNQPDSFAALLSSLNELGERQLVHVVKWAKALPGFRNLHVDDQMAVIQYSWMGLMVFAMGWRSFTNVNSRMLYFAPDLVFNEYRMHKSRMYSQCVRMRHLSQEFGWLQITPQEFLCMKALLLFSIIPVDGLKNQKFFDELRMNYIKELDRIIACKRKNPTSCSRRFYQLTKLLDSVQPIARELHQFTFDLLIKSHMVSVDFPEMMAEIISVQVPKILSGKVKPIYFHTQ
# Experiment: NVS_NR_cAR: NovaScreen (NVS) Nuclear Receptor Binding Assay for chimpanzee Androgen Receptor (AR) (AID 2283346);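 also: radioligand displacement from AR measured by scintillation counting in a cell-free assay; a loss of bound radioligand signal versus DMSO counts as binding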
# Method in brief: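 Radioligand binding to chimpanzee AR expressed in Sf9/Sf21 cells, cell-free, measured 72 h after dosing by lysate-based scintillation counting. Loss of signal vs DMSO; initial duplicate screen at 25 uM, actives retested in concentration series.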
SMILES,outcome,AC50
OC1CCCCCCCCCCC1,inactive,–
CCCCC/C=C\C/C=C\CCCCCCCC(=O)OC,–,4.2 µM (active) and 11.5 µM (active)
Oc1ccc(Cl)cc1Cc1cc(Cl)ccc1O,–,16.2 µM (active)
CN(C)c1ccc(N=Nc2ccccc2C(=O)O)cc1,inactive,–
Cc1ccc(N/N=c2\c(=O)cc/c(=N/Nc3ccc(S(=O)(=O)O)cc3)c2=O)c(C)c1,–,25 µM (active)
C#CC1(O)CC[C@H]2[C@@H]3CCC4=CCCC[C@@H]4[C@H]3CC[C@@]21C (some centres undefined),inactive,–

# Molecular target: Estrogen receptor (Homo sapiens) (UniProt P03372)
# Sequence (P03372 whole entry, looked up): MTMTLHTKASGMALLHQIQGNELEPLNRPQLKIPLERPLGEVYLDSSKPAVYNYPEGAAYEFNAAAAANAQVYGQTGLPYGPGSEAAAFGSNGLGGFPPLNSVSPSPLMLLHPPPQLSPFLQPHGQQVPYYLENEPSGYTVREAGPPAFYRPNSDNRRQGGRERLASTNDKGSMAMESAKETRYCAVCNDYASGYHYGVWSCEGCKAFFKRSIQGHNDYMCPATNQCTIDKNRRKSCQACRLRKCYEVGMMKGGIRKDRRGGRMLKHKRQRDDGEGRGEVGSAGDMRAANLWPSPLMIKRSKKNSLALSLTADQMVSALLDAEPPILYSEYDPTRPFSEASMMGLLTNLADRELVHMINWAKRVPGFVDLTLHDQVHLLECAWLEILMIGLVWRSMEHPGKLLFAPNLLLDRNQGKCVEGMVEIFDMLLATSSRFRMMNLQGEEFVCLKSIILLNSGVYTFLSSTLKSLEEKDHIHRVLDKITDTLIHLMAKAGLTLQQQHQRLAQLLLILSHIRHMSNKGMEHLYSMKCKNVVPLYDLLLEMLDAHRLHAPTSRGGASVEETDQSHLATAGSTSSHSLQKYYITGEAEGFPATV
# Experiment: NVS_NR_hER: NovaScreen (NVS) Nuclear Receptor Binding Assay for human Estrogen Receptor (ER) (AID 2283348)
# Method in brief: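 MCF7-derived receptor extract, radiolabelled ligand, competitive displacement. Read: scintillation counts at 18 h. DMSO = negative control/baseline. Primary 25 uM duplicate; follow-up concentration–response.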
SMILES,outcome,AC50
CN(C)c1ccc(C(=N)c2ccc(N(C)C)cc2)cc1,inactive,–
Cc1cccc(N)n1,inactive,–
O=C(c1ccc(O)cc1)c1ccc(O)cc1O,–,0.481 µM (active)
CCCCC/C=C\C/C=C\CCCCCCCC(=O)OC,inactive,6.14 µM (active)
Oc1ccc(Cl)cc1Cc1cc(Cl)ccc1O,–,25 µM (active)
O=c1cc(-c2ccccc2)oc2ccccc12,inactive,–
CC/C=C\C/C=C\C/C=C\CCCCCCCC(=O)O,–,25 µM (active)
Cc1cccc(N(C)C(=S)Oc2ccc3ccccc3c2)c1,inactive,–
CCOC(=O)N1CCC(=C2c3ccc(Cl)cc3CCc3cccnc32)CC1,–,0.0259 µM (active)
COc1ccc(C(Cl)=C(c2ccc(OC)cc2)c2ccc(OC)cc2)cc1,–,7.49 µM (active)
O=C(Nc1ccccc1SSc1ccccc1NC(=O)c1ccccc1)c1ccccc1,inactive,–
[Cl][Bi]([Cl])([c]1ccccc1)([c]1ccccc1)[c]1ccccc1,inactive,–
CCC(=O)Oc1ccc(/C(CC)=C(\CC)c2ccc(OC(=O)CC)cc2)cc1,–,0.00229 µM (active)
C/C=C\C/C=C/CCCCCCCCOC(C)=O,inactive,–
CCCCCCCCCCCCCCCC[N+](C)(C)CC,inactive,–
CC(C)c1ccc2c(C(C)C)cc(C(C)C)c(S(=O)(=O)O)c2c1,inactive,–
C#CC1(O)CC[C@H]2[C@@H]3CCC4=CCCC[C@@H]4[C@H]3CC[C@@]21C (some centres undefined),inactive,0.258 µM (active)
S=C(NC1CCCCC1)NC1CCCCC1,inactive,–
COc1ccc(-c2coc3cc(O)ccc3c2=O)cc1,–,7.09 µM (active)
O=C1Nc2ccccc2C1(c1ccc(O)cc1)c1ccc(O)cc1,inactive,–
CCCCCCCCCCCCCOP(=O)(O)O,inactive,–
O=S(=O)(O)c1ccccc1C=Cc1ccc(-c2ccc(C=Cc3ccccc3S(=O)(=O)O)cc2)cc1,inactive,–
